Values without a mark were called inactive.
System: MCF10A
Assay: perturbation Mahalanobis distance of morphological profile vs DMSO controls (Mahalanobis distance (SD units)); higher = stronger morphological change, active = 7 or more
Conditions: 72 h
Protocol: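 MCF10A cells were seeded onto drugs dispensed acoustically into 384-well plates, using one dose per drug chosen from its human peak plasma concentration, and incubated for 72 h at 37 °C. Cells were stained for DNA, tubulin and mitochondria and imaged; 78 CellProfiler features were extracted, plate-normalised and compared with DMSO wells.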

[1] = screen batch: Batch1_Mahalanobis_Distance
[2] = screen batch: Batch2_Mahalanobis_Distance

| SMILES | perturbation Mahalanobis distance [1] | perturbation Mahalanobis distance [2] |
| --- | --- | --- |
| CN(C)C(=O)C(CCN1CCC(O)(c2ccc(Cl)cc2)CC1)(c1ccccc1)c1ccccc1 [Loperamide] (32 µM) | 3.13 | 2.31 |
| C[C@](N)(Cc1ccc(O)cc1)C(=O)O [Metyrosine] (71.7 µM) | 3.87 | 3.02 |
| NC(=O)c1ncn([C@@H]2O[C@H](CO)[C@@H](O)[C@H]2O)n1 [Ribavirin] (75.3 µM) | 5.79 | 11.4 (active) |
| C#CCN(C)Cc1ccccc1 [Pargyline] (1.9 µM) | 3.93 | 3.63 |
| Nc1nc(NC2CC2)c2ncn(C3C=C[C@H](CO)C3)c2n1 (stereo not given in full) [Abacavir] (74.4 µM) | 3.81 | 2.47 |
